This note sets out measurements from PubChem BioAssay (NCATS).

Several values for one entry are separate records, joined by “and”; a condition that tells them apart may be missing. Equal entries are not always repeated. Inconclusive results are not listed. Activity calls are given as the source filed them. Unless noted, the call rests on the fitted dose curve.

Experiment [1] addresses Androgen receptor (Homo sapiens) (UniProt P10275). Put plainly: qHTS assay for small molecule agonists of androgen receptor signaling (AID 588515; active means well fitted curve in the direction sought with a large enough effect in the signal ratio, with a control signal flat; the % refers to the signal ratio; further: on the % scale 0 is the no-effect control and ±100 the full control effect). Conditions: AR-UAS-bla HEK293, beta-lactamase ratio, agonist 16 h; stronger effect = higher value. In a few lines:
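EC50 and efficacy came from Hill fits of titrations (up to 92 uM) normalized to 30 nM R1881 as 100% and DMSO as 0%. Compound exposure was 16 h at 37 C on AR-UAS-bla HEK293 cells, with a 405/460/530 nm CCF4 fluorescence read.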
On the technique in general: Quantitative high-throughput screening tests each substance at several concentrations.

The target is the same in experiment [2]. Kind of experiment: qHTS assay for small molecule antagonists of androgen receptor signaling (AID 588516; active means well fitted curve in the direction sought with a large enough effect in the signal ratio, with a control signal flat, not every such curve was filed as active; the % refers to the signal ratio; further: on the % scale 0 is the no-effect control and ±100 the full control effect). Put shortly:
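AR-UAS-bla GripTite HEK 293 cells (2000/well) treated with compound titrations plus 10 nM R1881 for 16 h at 37C. Beta-lactamase read by CCF4 FRET (460/530 nm); IC50 from Hill fits, normalized to R1881 and DMSO control wells.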

Experiment [3] addresses Bile acid receptor (Homo sapiens) (UniProt Q96RI1). Kind of experiment: qHTS assay for small molecule antagonists of farnesoid X receptor signaling (AID 588526). Further: on the % scale 0 is the no-effect control and ±100 the full control effect. Put shortly:
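Beta-lactamase reporter antagonist mode: HEK293T FXR-UAS-bla cells, titrated compound, CDCA stimulation, 16 h 37 C, CCF4 dye 2 h RT. Data normalized to CDCA 50 uM and DMSO; Hill-fit IC50.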

Experiment [4] shares this target. Kind of experiment: qHTS assay for small molecule agonists of farnesoid X receptor signaling (AID 588527).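 Further: series mostly up to about 77 µM; 0% = vehicle basal and 100% = reference agonist.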 Conditions: HEK293T FXR-UAS-bla, beta-lactamase ratio, 16 h; activation: stronger effect = higher value. Put shortly:
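Read-out: beta-lactamase reporter fluorescence with CCF4 substrate in GeneBLAzer FXR-UAS-bla HEK293T cells, after 16 h compound exposure at 37 C. Response scaled between DMSO basal (0%) and chenodeoxycholic acid at 100 uM (100%).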

Experiment [5] deals with Glucocorticoid receptor (Homo sapiens) (UniProt P04150). Put plainly: qHTS assay for small molecule agonists of glucocorticoid receptor signaling (AID 588532; active means well fitted curve in the direction sought with a large enough effect in the signal ratio, with a control signal flat; the % refers to the signal ratio;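 further: 100% = dexamethasone at 0.1 µM and 0% = DMSO only wells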). Conditions: HeLa MMTV-bla, beta-lactamase ratio, agonist, 18 h; activation: stronger effect = higher value, percent of dexamethasone control, DMSO zero. In a few lines: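 Quantitative HTS using CellSensor MMTV-bla HeLa cells in charcoal/dextran-treated serum; compounds tested up to 92 uM. After 18 h at 37 C, CCF4 dye reported reporter induction.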
Glucocorticoid receptor (Homo sapiens), sequence (P04150 whole entry, looked up): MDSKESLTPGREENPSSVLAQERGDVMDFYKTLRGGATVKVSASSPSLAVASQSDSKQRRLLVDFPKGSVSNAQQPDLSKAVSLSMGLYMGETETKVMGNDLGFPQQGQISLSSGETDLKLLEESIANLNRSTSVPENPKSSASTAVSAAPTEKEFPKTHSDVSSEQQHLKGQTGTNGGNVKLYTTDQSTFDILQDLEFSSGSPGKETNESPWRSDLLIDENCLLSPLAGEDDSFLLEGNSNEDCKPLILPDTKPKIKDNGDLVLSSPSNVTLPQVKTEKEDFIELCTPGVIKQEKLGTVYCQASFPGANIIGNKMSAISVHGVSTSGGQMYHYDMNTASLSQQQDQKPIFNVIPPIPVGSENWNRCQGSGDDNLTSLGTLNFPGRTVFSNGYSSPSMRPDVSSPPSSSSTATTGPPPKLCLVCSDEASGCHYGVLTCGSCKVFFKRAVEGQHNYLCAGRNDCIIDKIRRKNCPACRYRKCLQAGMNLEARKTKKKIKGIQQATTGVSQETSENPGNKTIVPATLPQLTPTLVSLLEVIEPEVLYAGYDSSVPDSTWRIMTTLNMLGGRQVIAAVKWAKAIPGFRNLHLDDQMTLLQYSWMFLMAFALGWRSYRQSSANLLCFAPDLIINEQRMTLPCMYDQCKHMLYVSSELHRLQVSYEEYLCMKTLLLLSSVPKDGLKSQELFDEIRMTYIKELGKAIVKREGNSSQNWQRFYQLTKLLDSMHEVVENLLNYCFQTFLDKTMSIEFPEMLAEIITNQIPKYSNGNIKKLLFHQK

For experiment [6] the target is unchanged. Put plainly: qHTS assay for small molecule antagonists of glucocorticoid receptor signaling (AID 588533; active means well fitted inhibition curve with a large enough effect in the signal ratio, with a control signal flat, not every such curve was filed as active; the % refers to the signal ratio;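 further: cells stimulated with 2 nM dexamethasone as agonist; on the % scale 0 is the no-effect control and ±100 the full control effect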). Put shortly: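 Antagonist-mode qHTS: compound titrations added to GRE-bla HeLa cells, then dexamethasone 2 nM final; 18 h, 37 C. CCF4 FRET fluorescence normalized to dexamethasone and DMSO; IC50 from Hill fit.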
Experiment [7] can be described thus: qHTS assay for small molecule antagonists of peroxisome proliferator-activated receptor delta signaling (AID 588535; active means well fitted inhibition curve with a large enough effect in the signal ratio, with a control signal flat, not every such curve was filed as active; the % refers to the signal ratio;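 on max response: cells co-treated with a PPAR-delta agonist as stimulator during compound exposure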). Conditions: HEK293T PPARd-UAS-bla, beta-lactamase FRET ratio, 18 h; 460 nm channel. In a few lines:
(§1)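 HEK293T PPAR-delta-UAS-bla cells, 4000/well, 2% charcoal/dextran FBS; 5 h 37 C; cpd titration; 18 h 37 C; CCF4 2 h RT; FI 460/530 nm; Hill fit → IC50, efficacy.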

Experiment [8] deals with Peroxisome proliferator-activated receptor delta (Homo sapiens) (UniProt Q03181). The experiment is described as above. In a few lines: as §1
Peroxisome proliferator-activated receptor delta (Homo sapiens), sequence (Q03181 whole entry, looked up): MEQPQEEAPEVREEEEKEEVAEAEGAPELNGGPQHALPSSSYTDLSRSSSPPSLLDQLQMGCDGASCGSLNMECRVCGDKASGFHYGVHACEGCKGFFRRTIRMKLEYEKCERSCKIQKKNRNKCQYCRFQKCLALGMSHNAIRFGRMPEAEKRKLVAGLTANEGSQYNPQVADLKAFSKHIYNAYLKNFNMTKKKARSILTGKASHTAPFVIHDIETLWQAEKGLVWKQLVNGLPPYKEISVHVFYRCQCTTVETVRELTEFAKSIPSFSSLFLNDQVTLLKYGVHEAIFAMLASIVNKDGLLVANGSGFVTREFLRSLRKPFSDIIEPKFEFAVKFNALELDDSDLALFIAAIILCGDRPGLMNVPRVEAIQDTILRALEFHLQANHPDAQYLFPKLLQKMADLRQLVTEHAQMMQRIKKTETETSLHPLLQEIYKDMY
Experiment [9] addresses Vitamin D3 receptor (Homo sapiens) (UniProt P11473). Put plainly: qHTS assay for small molecule agonists of vitamin D receptor signaling (AID 588543).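 Further: 0% = DMSO basal and 100% = reference agonist control.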 Put shortly: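 VDR-UAS-bla HEK293T cells, 2000/well, 2% charcoal-stripped FBS; compound titration 16 h at 37 C; CCF4 beta-lactamase ratio read. Normalized to 50 nM 1-alpha,25-dihydroxyvitamin D3 (100%) and DMSO; Hill fit gives EC50, efficacy.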

Experiment [10] is described as follows: qHTS assay for small molecule agonists of the antioxidant response element (ARE) signaling pathway (AID 651741; active means well fitted activation curve with a large enough effect in the signal ratio; the % refers to the signal ratio; further: potency means the concentration at half of the fitted maximal effect; on activation: % of control where 0% means no effect). Put shortly:
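Quantitative HTS in HepG2 cells stably expressing an ARE-beta-lactamase reporter; 16 h compound exposure at 37 C, followed by 2 h room-temperature incubation with LiveBLAzer B/G FRET substrate and fluorescence measurement.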

A short description of experiment [11]: qHTS assay for small molecule activators of the nuclear factor-kappa B (NF-kB) signaling pathway (AID 651749; active means well fitted activation curve with a large enough effect in the signal ratio; the % refers to the signal ratio; further: series mostly up to about 77 µM; % of control where 0% means no effect). Conditions: NF-kB-bla ME-180 cells, beta-lactamase FRET ratio, 16 h; activation: stronger effect = higher value. In a few lines: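 Readout: beta-lactamase reporter driven by an NF-kB response element, detected fluorescently as loss of FRET. Cells were the ME-180 line, treated 16 hr at 37C with pin-transferred compound.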

Experiment [12] can be described thus: qHTS assay for small molecule activators of the human pregnane X receptor (PXR) signaling pathway (AID 720659; call rule not given here; further: 0% is about no effect).

Bile acid receptor (Homo sapiens), sequence (Q96RI1 whole entry, looked up): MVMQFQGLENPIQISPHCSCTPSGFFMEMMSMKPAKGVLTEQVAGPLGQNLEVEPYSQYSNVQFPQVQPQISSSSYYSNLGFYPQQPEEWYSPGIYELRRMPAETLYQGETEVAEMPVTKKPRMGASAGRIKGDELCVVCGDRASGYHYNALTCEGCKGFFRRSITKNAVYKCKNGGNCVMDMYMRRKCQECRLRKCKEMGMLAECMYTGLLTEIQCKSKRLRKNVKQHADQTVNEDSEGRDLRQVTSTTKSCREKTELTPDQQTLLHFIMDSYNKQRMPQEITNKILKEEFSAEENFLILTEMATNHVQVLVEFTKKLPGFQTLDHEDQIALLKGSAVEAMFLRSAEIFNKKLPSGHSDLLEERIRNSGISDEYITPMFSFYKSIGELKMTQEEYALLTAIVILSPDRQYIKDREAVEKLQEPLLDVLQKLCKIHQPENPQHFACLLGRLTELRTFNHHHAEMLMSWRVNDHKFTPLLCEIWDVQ
Androgen receptor (Homo sapiens), sequence (P10275 whole entry, looked up): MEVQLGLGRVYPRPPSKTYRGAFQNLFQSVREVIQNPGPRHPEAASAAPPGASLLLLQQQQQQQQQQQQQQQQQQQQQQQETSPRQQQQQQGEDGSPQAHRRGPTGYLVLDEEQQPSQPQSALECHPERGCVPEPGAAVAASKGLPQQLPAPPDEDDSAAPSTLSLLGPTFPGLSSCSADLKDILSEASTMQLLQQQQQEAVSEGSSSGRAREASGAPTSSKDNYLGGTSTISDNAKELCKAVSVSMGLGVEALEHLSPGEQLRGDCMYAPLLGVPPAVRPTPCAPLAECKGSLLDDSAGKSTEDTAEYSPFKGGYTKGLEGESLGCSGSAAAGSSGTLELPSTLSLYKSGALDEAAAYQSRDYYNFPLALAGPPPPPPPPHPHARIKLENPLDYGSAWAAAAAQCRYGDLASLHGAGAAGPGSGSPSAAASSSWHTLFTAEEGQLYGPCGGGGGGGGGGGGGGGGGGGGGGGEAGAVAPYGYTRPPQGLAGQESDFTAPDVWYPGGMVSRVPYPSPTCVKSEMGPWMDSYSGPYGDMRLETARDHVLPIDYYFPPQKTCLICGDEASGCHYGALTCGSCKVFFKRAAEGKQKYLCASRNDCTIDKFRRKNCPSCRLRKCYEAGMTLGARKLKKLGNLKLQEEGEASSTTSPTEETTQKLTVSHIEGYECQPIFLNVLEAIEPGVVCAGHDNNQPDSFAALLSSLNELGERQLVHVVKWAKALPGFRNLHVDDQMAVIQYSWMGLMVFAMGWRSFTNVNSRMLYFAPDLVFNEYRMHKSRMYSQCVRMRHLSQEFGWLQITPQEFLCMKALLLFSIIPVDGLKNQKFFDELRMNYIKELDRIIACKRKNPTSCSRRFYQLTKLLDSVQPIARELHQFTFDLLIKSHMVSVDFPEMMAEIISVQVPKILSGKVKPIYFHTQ
Vitamin D3 receptor (Homo sapiens), sequence (P11473 whole entry, looked up): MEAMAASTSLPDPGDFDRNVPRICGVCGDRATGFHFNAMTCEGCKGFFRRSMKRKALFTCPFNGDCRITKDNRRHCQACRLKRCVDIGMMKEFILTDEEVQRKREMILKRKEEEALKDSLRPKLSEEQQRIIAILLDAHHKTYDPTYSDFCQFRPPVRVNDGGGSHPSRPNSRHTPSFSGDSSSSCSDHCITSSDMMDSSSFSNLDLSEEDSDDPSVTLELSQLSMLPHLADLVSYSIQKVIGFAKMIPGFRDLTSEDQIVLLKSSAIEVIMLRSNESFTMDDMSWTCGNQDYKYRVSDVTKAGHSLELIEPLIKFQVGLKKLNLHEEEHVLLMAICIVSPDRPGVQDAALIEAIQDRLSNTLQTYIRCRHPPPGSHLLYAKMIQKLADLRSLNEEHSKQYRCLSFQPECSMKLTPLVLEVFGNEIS

Regarding `COc1nc(C)nc(NC(=O)NS(=O)(=O)c2ccccc2CCC(F)(F)F)n1`, the activation was 6.02% (inactive) in experiment [1], 1.64% (inactive) in [4], -2.83% (inactive) in experiment [5] and -0.385% (inactive) in [11]. Moreover, the Potency entry in [2], in experiment [3], in experiment [6], in experiment [8] and in experiment [10] was “inactive” each time. Moreover, the max response in experiment [7] turned out to be 34.6%. Also, the outcome in experiment [9] and in experiment [12] was inactive.

As to `CCOP(=O)(O)C(N)=O`, the Potency result in experiment [3], in experiment [6], in experiment [8] and in experiment [10] was “inactive” throughout. Besides, the values for the activation in experiment [4] and in experiment [5] were 3.28% (inactive) and 4.17% (inactive), respectively. Moreover, the max response in experiment [7] was found to be 57.5%. Further, the result in [9] and in experiment [12] was inactive.

Turning to `CCCC1COC(Cn2cncn2)(c2ccc(Cl)cc2Cl)O1` (stereo unspecified), the activation in experiment [1] is -7.53% (inactive) and -11.8% (inactive); in experiment [11] it was -0.905% (inactive) and -2.64% (inactive). For the same compound, the Potency result in experiment [2], in [3], in [6] and in experiment [8] was “inactive” throughout. Besides, the max response in [7] amounted to 10.7%. For the same compound, the Potency in experiment [10] is 54.5 µM (active) and 61.1 µM (active).

In the case of `CCNc1nc(NC(C)(C)C)nc(SC)n1`, the Potency entry in [3], in [6] and in experiment [8] was “inactive” in each case. In addition, the activation in experiment [4] was 4.27% (inactive); in [5], 4.35% (inactive); in [11], -1.56% (inactive). Besides, in [7], the max response turned out to be 44.7%. Besides, in [9], the result was inactive.

On to `CCOP(=S)(OCC)Oc1ncn(-c2ccccc2)n1`, for which the activation is 5.78% (inactive) in experiment [1], 2.14% (inactive) in experiment [4] and 2.03% (inactive) in experiment [11]. Moreover, the Potency result in [2], in experiment [3], in [8] and in experiment [10] was “inactive” throughout. Also, the max response in experiment [7] amounted to 1.15%. Moreover, in experiment [9], the outcome was inactive.

For the compound `C=CC1(C)OC(=O)N(c2cc(Cl)cc(Cl)c2)C1=O` (stereo unspecified), the Potency result in [3], in experiment [6] and in experiment [8] was “inactive” in each case. The activation is -2.77% (inactive) in experiment [4], -11.4% (inactive) in [5] and -0.261% (inactive) in [11]. The max response in experiment [7] was -9.9%. Moreover, the result in experiment [9] was inactive.

For `Clc1ccc([C@]2(Cn3cncn3)C[C@@H](Br)CO2)c(Cl)c1`, the Potency result in experiment [3] and in experiment [6] was “inactive” each time. Moreover, the activation in experiment [4] is -2.66% (inactive) and -2.04% (inactive); in experiment [5] it was 7.46% (inactive) and -5.85% (inactive); in experiment [11] it was -2.1% (inactive) and -2.03% (inactive). Also, the outcome in [9] was inactive.

`CCOP(=O)(NC(C)C)Oc1ccc(S(C)=O)c(C)c1` (stereo unspecified): the Potency result in [2], in experiment [3], in [6], in experiment [8] and in experiment [10] was “inactive” each time. Besides, the activation is -0.691% (inactive) in experiment [4], -7.67% (inactive) in experiment [5] and 0.567% (inactive) in experiment [11]. The max response in [7] is -19.9%. Also, the outcome in experiment [9] and in [12] was inactive.

Regarding `Clc1ccc([C@]2(Cn3cncn3)C[C@H](Br)CO2)c(Cl)c1`, the Potency result in experiment [3], in experiment [6], in [8] and in experiment [10] was “inactive” throughout. The activation in [4] is 0.21% (inactive) and -0.946% (inactive); in [5], -7.37% (inactive) and -0.86% (inactive); in experiment [11] it was -1.6% (inactive) and -1.96% (inactive). Further, in [7], the max response is 7.61% and -41.8%. Besides, the outcome in [9] was inactive.

As for `Nc1ccc([N+](=O)[O-])cc1Cl`, the activation in experiment [1] was -9.37% (inactive); in [4], -2.5% (inactive); in experiment [5] it was -4.74% (inactive); in experiment [11], 0.235% (inactive). In addition, the Potency entry in experiment [3], in [6], in experiment [8] and in experiment [10] was “inactive” each time. Further, the max response in [7] is -22.4%. Besides, the outcome in experiment [9] and in [12] was inactive.

With `CCCCN(CC)C(=O)SCCC`, the activation is 8.69% (inactive) in [1], 3.83% (inactive) in experiment [4], 4.14% (inactive) in experiment [5] and -0.995% (inactive) in experiment [11]. For the same compound, the Potency result in experiment [3], in experiment [6] and in experiment [8] was “inactive” in each case. In addition, in experiment [7], the max response turned out to be 5.34%. The call in [9] and in [12] was inactive.

As to `CCOc1ccc(C(C)(C)COCc2cccc(Oc3ccccc3)c2)cc1`, the Potency entry in [3], in experiment [6], in [8] and in experiment [10] was “inactive” throughout. The activation in experiment [4] is 4.53% (inactive); in [5], -0.996% (inactive); in experiment [11] it was 2.46% (inactive). In addition, the max response in experiment [7] is -0.606%.

`O=C1NCCN1Cc1ccc(Cl)nc1`: the values for the activation in [1] and in experiment [11] were 5.64% (inactive) and -1.02% (inactive), respectively. The Potency result in experiment [2], in [3], in experiment [6], in experiment [8] and in experiment [10] was “inactive” each time. Besides, the max response in experiment [7] was -14.3%. For the same compound, in experiment [12], the call was inactive.

On to `CC1CCCCC1NC(=O)Nc1ccccc1` (stereo unspecified), for which the Potency entry in experiment [3], in experiment [6] and in experiment [8] was “inactive” throughout. Moreover, the activation in experiment [4] was 2% (inactive); in experiment [5] it was -3.51% (inactive); in experiment [11] it was -4.02% (inactive). For the same compound, the max response in [7] was 3.43%. In addition, the Potency in [10] is 34.4 µM (active).

Turning to `O=S1OC[C@@H]2[C@H](CO1)[C@@]1(Cl)C(Cl)=C(Cl)[C@]2(Cl)C1(Cl)Cl` (stereo partly specified), the activation in experiment [1] was -8.15% (inactive) and -7.22% (inactive); in experiment [5] it was -18.2% (inactive) and -5.58% (inactive); in experiment [11] it was 0.712% (inactive) and 0.812% (inactive). Also, the Potency entry in [2] is “inactive”. The compound was called inactive in [9]. Besides, the Potency in experiment [10] was 24.3 µM (active).

In the case of `Cc1cnc(C2=NC(C)(C(C)C)C(=O)N2)c(C(=O)O)c1` (stereo unspecified), the activation in [1] was -8.96% (inactive) and 2.01% (inactive); in experiment [5] it was 0.844% (inactive) and 5.59% (inactive). Besides, the Potency result in [2], in experiment [8] and in experiment [10] was “inactive” in each case. For the same compound, the max response in experiment [7] was -1.47%. In [9], the result was inactive.

As to `CCOP(=O)(SC(C)CC)SC(C)CC` (stereo unspecified), the activation was 7.1% (inactive) in experiment [1], -3.29% (inactive) in experiment [4], -2.32% (inactive) in experiment [5] and -1.37% (inactive) in experiment [11]. Moreover, the Potency result in experiment [2], in [3], in experiment [6] and in experiment [8] was “inactive” each time. For the same compound, the max response in experiment [7] is -10.9%. In addition, the compound was classed as inactive in experiment [9] and in experiment [12].

In the case of `COP(=S)(OC)Oc1ccc([N+](=O)[O-])c(C)c1`, the Potency entry in experiment [3] and in experiment [6] was “inactive” in each case. Moreover, the activation was 2.17% (inactive) in experiment [4] and -13.6% (inactive) in [5]. Moreover, the compound was called inactive in experiment [9].

`CCOP(=O)(OCC)SCSC(C)(C)C`: the activation was 3.02% (inactive) in experiment [1], -2.2% (inactive) in [5] and -3.03% (inactive) in experiment [11]. In addition, the Potency entry in [2], in experiment [3], in [6], in [8] and in experiment [10] was “inactive” in each case. Also, in experiment [7], the max response was found to be 5.82%. In addition, the result in experiment [9] and in experiment [12] was inactive.
